Drawing on publication PMC11062922 (Nature Chemical Biology, 2023), this text covers potency estimated from few doses for eleven compounds.

Each structure is given as a SMILES string.

For the first experiment, the system named is NQO2. More on the design: species or system human, MV4-11 + K-562 + COLO205 + SK-N-BE2 + OVCAR-8. The note with it: read-out: apparent Kd; compound concentrations:100 nM and 1000 nM (sheet 'Samples'); n = 1.
Regarding `c1ccc(-c2n[nH]cc2-c2ccnc(-c3ccc(CNC4CCOCC4)cc3)c2)nc1` [GW709213X], the potency estimated from few doses was 925 nM.

With `CN(C(=O)c1ccc(-c2cc(-c3c[nH]nc3-c3ccccn3)ccn2)cc1)C1CCOCC1` [GW810083X], the potency estimated from few doses was 1200 nM.

Take `N#Cc1ccc(-c2cc(-c3c[nH]nc3-c3ccccn3)ccn2)cc1` [GW693028X]: the potency estimated from few doses was 773 nM.

A further experiment has as its system PRKD2. More on the design: species or system human, MV4-11 + K-562 + COLO205 + SK-N-BE2 + OVCAR-8. The note with it: read-out: apparent Kd; compound concentrations:100 nM and 1000 nM (sheet 'Samples'); n = 1.
In the case of `Cc1cccc(-c2nc(Nc3ccc4[nH]ncc4c3)c3ccccc3n2)n1` [GW857175X], the potency estimated from few doses was 8.89 nM.

Turning to `c1ccc(-c2n[nH]cc2-c2ccnc3ccccc23)nc1` [GW271431X], the potency estimated from few doses was 1430 nM.

For `Cc1cccc(-c2nc(Nc3ccncc3)c3ccccc3n2)n1` [GW855857X], the potency estimated from few doses is 3.39 nM.

On to `Cc1cc(Nc2nc(-c3cccc(C)n3)nc3ccccc23)ccn1` [GW872411X], for which the potency estimated from few doses was 4.12 nM.

Turning to `c1ccc(-c2n[nH]cc2-c2ccnc(-c3ccc(CNC4CCOCC4)cc3)c2)nc1` [GW709213X], the potency estimated from few doses is 195 nM.

The next experiment deals with PRKD3. More on the design: species or system human, MV4-11 + K-562 + COLO205 + SK-N-BE2 + OVCAR-8. The note with it: read-out: apparent Kd; compound concentrations:100 nM and 1000 nM (sheet 'Samples'); n = 1.
Turning to `Cc1cccc(-c2nc(Nc3ccc4[nH]ncc4c3)c3ccccc3n2)n1` [GW857175X], the potency estimated from few doses is 35.5 nM.

As to `Cc1cccc(-c2nc(Nc3ccncc3)c3ccccc3n2)n1` [GW855857X], the potency estimated from few doses was 6.73 nM.

Turning to `Cc1cc(Nc2nc(-c3cccc(C)n3)nc3ccccc23)ccn1` [GW872411X], the potency estimated from few doses is 6.25 nM.

`c1ccc(-c2n[nH]cc2-c2ccnc(-c3ccc(CNC4CCOCC4)cc3)c2)nc1` [GW709213X]: the potency estimated from few doses was 193 nM.

For a further experiment, the system named is TGFBR1. More on the design: species or system human, MV4-11 + K-562 + COLO205 + SK-N-BE2 + OVCAR-8. The note with it: read-out: apparent Kd; compound concentrations:100 nM and 1000 nM (sheet 'Samples'); n = 1.
For the compound `c1ccc(-c2n[nH]cc2-c2ccnc3ccccc23)nc1` [GW271431X], the potency estimated from few doses is 9.71 nM.

Take `Cl.NC(=O)c1ccc(-c2nc(-c3ccccn3)c(-c3ccc4c(c3)OCO4)[nH]2)cc1` [SB-431542-A]: the potency estimated from few doses was 946 nM.

With `COc1ccccc1-c1cc(/C=C2\C(=O)Nc3ncc(Br)cc32)cc(Br)c1O` [GW442130X], the potency estimated from few doses was 592 nM.

As for `COc1cccc(-n2ncc3c(N/N=C/c4ccncc4)ncnc32)c1` [GW784752X], the potency estimated from few doses was 1520 nM.

In the case of `Cc1cc(Nc2nc(-c3cccc(C)n3)nc3ccccc23)ccn1` [GW872411X], the potency estimated from few doses is 182 nM.

Consider `c1ccc(-c2n[nH]cc2-c2ccnc(-c3ccc(CNC4CCOCC4)cc3)c2)nc1` [GW709213X], for which the potency estimated from few doses was 12.6 nM.

As for `CN(C(=O)c1ccc(-c2cc(-c3c[nH]nc3-c3ccccn3)ccn2)cc1)C1CCOCC1` [GW810083X], the potency estimated from few doses was 198 nM.

Take `N#Cc1ccc(-c2cc(-c3c[nH]nc3-c3ccccn3)ccn2)cc1` [GW693028X]: the potency estimated from few doses is 263 nM.

The next experiment relates to TGFBR2. Details: species or system human, MV4-11 + K-562 + COLO205 + SK-N-BE2 + OVCAR-8. The following applies: read-out: apparent Kd; compound concentrations:100 nM and 1000 nM (sheet 'Samples'); n = 1.
`Cl.Cl.Oc1cc(-c2nc(-c3ccccc3)[nH]c2-c2ccncc2)ccc1Cl.Oc1cc(-c2nc(-c3ccccc3)[nH]c2-c2ccncc2)ccc1Cl` [SB-386023-B]: the potency estimated from few doses is 2050 nM.

With `c1ccc(-c2n[nH]cc2-c2ccnc3ccccc23)nc1` [GW271431X], the potency estimated from few doses was 113 nM.

On to `Cc1cccc(-c2nc(Nc3ccncc3)c3ccccc3n2)n1` [GW855857X], for which the potency estimated from few doses is 855 nM.

Regarding `c1ccc(-c2n[nH]cc2-c2ccnc(-c3ccc(CNC4CCOCC4)cc3)c2)nc1` [GW709213X], the potency estimated from few doses is 1330 nM.
